The values below come from the supplement of paper PMC4206461.

This assay relates to Pseudomonas aeruginosa PA14 wild type. Description: respiration area under curve with compound as sole nitrogen source, 24 h (OmniLog AUC (arbitrary units)); higher = more respiration / better utilisation as nitrogen source, active = 2000 or more. On the procedure: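 Biolog Phenotype MicroArray plates PM6-PM8: each di/tripeptide is the sole nitrogen source (IF-0 medium with succinate/ferric citrate and dye mix A). Tetrazolium reduction was read in the OmniLog every 15 min for 24 h at 37°C and summarised as area under the respiration curve (arbitrary units). The paper counts values below 2000 as no respiration and above 8000 as solid respiration. Replicate datasets are averaged.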
Turning to `NCC(=O)N[C@@H](CO)C(=O)O` (plate: PM6), the “respiration area under curve” value is 7870 (active).

Turning to `CC(C)C(NC(=O)C1CCCN1)C(=O)O` (stereo not given) (plate: PM8), the “respiration area under curve” value was 7080 (active).

Take `NCC(=O)NCC(=O)NCC(=O)O` (plate: PM8): the “respiration area under curve” value was 7740 (active).

As to `CC(C)C[C@H](NC(=O)[C@@H](N)Cc1ccc(O)cc1)C(=O)O` (plate: PM7), the “respiration area under curve” value was 7880 (active).

Regarding `CC(C)[C@H](NC(=O)[C@@H](N)CCC(=O)O)C(=O)O` (plate: PM6), the “respiration area under curve” value was 5390 (active).

On to `C[C@H](NC(=O)CN)C(=O)O` (plate: PM6), for which the “respiration area under curve” value was 4610 (active).

As to `N[C@@H](CC(=O)O)C(=O)N[C@@H](Cc1ccccc1)C(=O)O` (plate: PM6), the “respiration area under curve” value is 3070 (active).

Regarding `C[C@H](NC(=O)[C@@H](N)CO)C(=O)O` (plate: PM7), the “respiration area under curve” value is 10900 (active).

For the molecule `C[C@@H](N)C(=O)NCC(=O)NCC(=O)O` (plate: PM8), the “respiration area under curve” value was 211 (inactive).

Take `CC(C)[C@H](N)C(=O)N[C@@H](CCCN=C(N)N)C(=O)O` (plate: PM7): the “respiration area under curve” value is 14300 (active).

For the molecule `NCC(=O)N[C@@H](CC(N)=O)C(=O)O` (plate: PM8), the “respiration area under curve” value is 14700 (active).

As to `N[C@@H](Cc1ccc(O)cc1)C(=O)N[C@@H](Cc1ccccc1)C(=O)O` (plate: PM7), the “respiration area under curve” value was 6680 (active).

In the case of `NCC(=O)N[C@@H](CCCN=C(N)N)C(=O)O` (plate: PM6), the “respiration area under curve” value was 8640 (active).

As for `NC(=O)CC[C@H](NC(=O)[C@@H]1CCCN1)C(=O)O` (plate: PM7), the “respiration area under curve” value was 9790 (active).

Consider `N[C@@H](CO)C(=O)N[C@@H](CC(=O)O)C(=O)O` (plate: PM8), for which the “respiration area under curve” value is 4090 (active).

Consider `N[C@@H](CO)C(=O)N1CCC[C@H]1C(=O)O` (plate: PM7), for which the “respiration area under curve” value was 14600 (active).

Take `CC(C)CC(N)C(=O)NC(CC(=O)O)C(=O)O` (stereo not given) (plate: PM6): the “respiration area under curve” value was 7510 (active).

For `CC(C)[C@H](N)C(=O)N[C@@H](Cc1ccccc1)C(=O)O` (plate: PM8), the “respiration area under curve” value is 6560 (active).

With `CC(C)C[C@H](N)C(=O)N[C@@H](Cc1ccccc1)C(=O)O` (plate: PM6), the “respiration area under curve” value was 6750 (active).

Regarding `NC(=O)CC[C@H](N)C(=O)NCC(=O)O` (plate: PM6), the “respiration area under curve” value is 7270 (active).

Regarding `CC(C)[C@H](NC(=O)[C@@H](N)Cc1ccc(O)cc1)C(=O)O` (plate: PM8), the “respiration area under curve” value was 7430 (active).

In the case of `CSCC[C@H](N)C(=O)N[C@@H](Cc1c[nH]c2ccccc12)C(=O)O` (plate: PM7), the “respiration area under curve” value is 3640 (active).

In the case of `N[C@@H](Cc1c[nH]c2ccccc12)C(=O)N[C@@H](CCC(=O)O)C(=O)O` (plate: PM7), the “respiration area under curve” value was 633 (inactive).

`CC[C@H](C)[C@H](NC(=O)CNC(=O)CN)C(=O)O` (plate: PM8): the “respiration area under curve” value is 10400 (active).

Consider `CSCC[C@H](N)C(=O)N[C@@H](CC(=O)O)C(=O)O` (plate: PM7), for which the “respiration area under curve” value is 4700 (active).

For `C[C@@H](O)[C@H](N)C(=O)N[C@@H](CO)C(=O)O` (plate: PM8), the “respiration area under curve” value was 7920 (active).

Take `C[C@@H](NC(=O)CN)C(=O)O` (plate: PM8): the “respiration area under curve” value was 5060 (active).

For the molecule `CC(C)[C@H](N)C(=O)N[C@@H](CC(=O)O)C(=O)O` (plate: PM7), the “respiration area under curve” value was 8160 (active).

Turning to `C[C@H](N)C(=O)N[C@@H](CCCN=C(N)N)C(=O)O` (plate: PM6), the “respiration area under curve” value is 10100 (active).

As for `CC(C)[C@H](NC(=O)[C@@H](N)CC(=O)O)C(=O)O` (plate: PM6), the “respiration area under curve” value was 4290 (active).

For `CC(C)C[C@H](N)C(=O)NCC(=O)NCC(=O)O` (plate: PM8), the “respiration area under curve” value is 10400 (active).

As for `CC(C)[C@H](NC(=O)[C@@H](N)Cc1c[nH]c2ccccc12)C(=O)O` (plate: PM8), the “respiration area under curve” value is 3080 (active).

Take `N[C@@H](CC(=O)O)C(=O)NCC(=O)O` (plate: PM8): the “respiration area under curve” value is 4290 (active).

In the case of `NC(=O)C[C@H](N)C(=O)N[C@@H](CCC(=O)O)C(=O)O` (plate: PM6), the “respiration area under curve” value is 5930 (active).

Regarding `C[C@H](N)C(=O)N[C@@H](C)C(=O)N[C@@H](C)C(=O)O` (plate: PM8), the “respiration area under curve” value is 10400 (active).

With `NC(=O)CC[C@H](NC(=O)[C@@H](N)CO)C(=O)O` (plate: PM8), the “respiration area under curve” value was 9860 (active).

As for `C[C@H](N)C(=O)N[C@@H](CO)C(=O)O` (plate: PM6), the “respiration area under curve” value is 9550 (active).

`NC(N)=NCCC[C@H](N)C(=O)N[C@@H](CC(=O)O)C(=O)O` (plate: PM6): the “respiration area under curve” value was 9430 (active).

For `CC(C)C(N)C(=O)NC(CO)C(=O)O` (stereo not given) (plate: PM8), the “respiration area under curve” value is 9530 (active).

Consider `C[C@@H](O)[C@H](N)C(=O)NCC(=O)O` (plate: PM7), for which the “respiration area under curve” value is 8140 (active).
